According to PubChem BioAssay:
Calls of active or inactive are those of the source.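 Rule for the calls: active = GFP response below 50% of the DMSO control; inconclusive = fewer than 70 events counted for a yeast strain; inactive = the rest.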

test: hit retest on RPL19A-GFP reporter strain – cell-based, S. cerevisiae, flow cytometry, cherry picks, mother/daughter gates, confirmation (AID 2270); details: 3 h, at 10 µM, stronger effect = lower value, 100 = same GFP as DMSO wells

SMILES	GFP response vs DMSO
CCCCCCNC(=O)c1c(O)c2cccc3c2n(c1=O)CCC3	100% (inactive)
Cc1ccc(N2CCN(C(=O)c3ccccc3)CC2)c(C)c1	99% (inactive)
COc1ccccc1-c1noc(CCC(=O)Nc2cccc(C)c2)n1	99.9% (inactive)
O=C(NC(=S)NNC(=O)c1ccc(Cl)cc1Cl)c1cccnc1	102% (inactive)
CN1C(=O)c2cccc3c(Cl)ccc(c23)C1=O	97.8% (inactive)
Cc1nc2c(-c3ccc(F)cc3)c(C)nn2c(N2CCOCC2)c1C	100% (inactive)
CCOc1cc(-c2nc3cc(C)ccn3c2NCC2CCCO2)ccc1O (stereo not given)	103% (inactive)
CCOC(=O)CS(=O)(=O)c1nc(-c2ccccc2)cc(C(F)(F)F)n1	101% (inactive)
C[n+]1ccc(/C=C/c2c[nH]c3ccc(F)cc23)cc1	101% (inactive)
COc1cc(NC(=O)c2ccc(F)cc2)ccc1NC(=O)c1cc2ccccc2o1	98% (inactive)
O=C(NCc1cccnc1)c1cnc2n(c1=O)CCS2	101% (inactive)
O=C(Nc1cc(Sc2ccccn2)cc([N+](=O)[O-])c1)c1cccc(F)c1	96.9% (inactive)
O=C1CC(SCCO)C(=O)N1c1ccc(Oc2ccccc2)cc1 (stereo not given)	99.7% (inactive)
Cc1cc(NCCN2CCOCC2)n2ncc(-c3ccccc3)c2n1	99.6% (inactive)
O=C(Nc1cccc(O)c1)c1ccccc1	94.6% (inactive)
Cc1nn(C)c(C(=O)Sc2cccc(Cl)c2)c1[N+](=O)[O-]	99.6% (inactive)
COc1ccc(N2C(=O)C(Cl)=C(Nc3ccccc3O)C2=O)cc1	99.6% (inactive)
COc1ccc(Br)cc1/C=C/C(=O)c1ccc(NC(C)=O)cc1	100% (inactive)
CC(=O)N(\C=C/C=C/C=C1\Sc2ccccc2C1=O)c1ccccc1	110% (inactive)
N#C/C(=C\c1ccccn1)c1nc2ccccc2s1	170% (inactive)

SMILES	GFP response vs DMSO
CS(=O)(=O)Nc1cccc(C2=NN(S(C)(=O)=O)C(c3ccc4c(c3)OCO4)C2)c1 (stereo not given)	97.2% (inactive)
C/C(=N\NC(=O)c1cccc(Br)c1)c1ccccn1	108% (inactive)
O=C(O)Cc1ccc2ccc3ccccc3c2c1	96.8% (inactive)
Cc1ccc(S(=O)(=O)N(Cc2ccccc2)Cc2ccco2)cc1	102% (inactive)
O=C1c2ccsc2SCCN1Cc1c(F)cccc1Cl	92.8% (inactive)
CS/C(N)=N/N=C/c1ccc2c(c1)OCO2	97.8% (inactive)
COc1ccc(C(=O)NNC(=S)NC(=O)/C=C/c2cccs2)cc1	106% (inactive)
COCc1nnc(NC(=O)c2ccc(S(=O)(=O)N(C)C3CCCCC3)cc2)o1	97.6% (inactive)
COC(=O)c1ccc(/C=N/OCC(=O)NCCc2ccc(OC)c(OC)c2)cc1	99% (inactive)
CC(C)CC[n+]1ccccc1/C=C/c1ccc(N(C)C)cc1	98.2% (inactive)
COc1cccc(NC(=O)/C=C/c2ccc([N+](=O)[O-])cc2)c1	96% (inactive)
O=C(c1ccc(Cl)cc1)N1CCN(c2cccc3[nH]ccc23)CC1	94.6% (inactive)
CCc1ccc(NC(=O)c2nc(S(=O)(=O)Cc3ccccc3)ncc2Cl)cc1	94.8% (inactive)
c1ccc2oc(SCc3nc4ccccc4s3)nc2c1	99% (inactive)
CCOC(=O)CSC1=NC(=O)/C(=C\c2ccc(Cl)cc2)S1	96.5% (inactive)
COc1ccc(C2CC(c3ccccc3)=NN2S(=O)(=O)c2ccccc2)c(OC)c1 (stereo not given)	99.2% (inactive)
FC(F)(F)c1cc(-c2cccs2)nc2cc(-c3cccs3)nn12	103% (inactive)
CC1CN(c2nc3ccccn3c(=O)c2/C=C(\C#N)C(=O)N2CCOCC2)CC(C)O1 (stereo not given)	98.5% (inactive)
Cc1ccc(CC2CC(=O)N(Cc3ccco3)C2=O)cc1 (stereo not given)	102% (inactive)
Cc1ccc(-c2nnc(NC(=O)c3ccc([N+](=O)[O-])o3)o2)c(C)c1	101% (inactive)

same assay, conditions: 3 h, measured here: daughter cell gate, at 10 µM, stronger effect = lower value, 100 = same GFP as DMSO wells

SMILES	GFP response vs DMSO
CCCCCCNC(=O)c1c(O)c2cccc3c2n(c1=O)CCC3	101%
Cc1ccc(N2CCN(C(=O)c3ccccc3)CC2)c(C)c1	99.4%
COc1ccccc1-c1noc(CCC(=O)Nc2cccc(C)c2)n1	100%
O=C(NC(=S)NNC(=O)c1ccc(Cl)cc1Cl)c1cccnc1	103%
CN1C(=O)c2cccc3c(Cl)ccc(c23)C1=O	95.7%
Cc1nc2c(-c3ccc(F)cc3)c(C)nn2c(N2CCOCC2)c1C	101%
CCOc1cc(-c2nc3cc(C)ccn3c2NCC2CCCO2)ccc1O (stereo not given)	105%
CCOC(=O)CS(=O)(=O)c1nc(-c2ccccc2)cc(C(F)(F)F)n1	105%
C[n+]1ccc(/C=C/c2c[nH]c3ccc(F)cc23)cc1	99.5%
COc1cc(NC(=O)c2ccc(F)cc2)ccc1NC(=O)c1cc2ccccc2o1	99.1%
O=C(NCc1cccnc1)c1cnc2n(c1=O)CCS2	101%
O=C(Nc1cc(Sc2ccccn2)cc([N+](=O)[O-])c1)c1cccc(F)c1	96.1%
O=C1CC(SCCO)C(=O)N1c1ccc(Oc2ccccc2)cc1 (stereo not given)	98.7%
Cc1cc(NCCN2CCOCC2)n2ncc(-c3ccccc3)c2n1	99.8%
O=C(Nc1cccc(O)c1)c1ccccc1	96.1%
Cc1nn(C)c(C(=O)Sc2cccc(Cl)c2)c1[N+](=O)[O-]	97.6%
COc1ccc(N2C(=O)C(Cl)=C(Nc3ccccc3O)C2=O)cc1	98.8%
COc1ccc(Br)cc1/C=C/C(=O)c1ccc(NC(C)=O)cc1	98.4%
CC(=O)N(\C=C/C=C/C=C1\Sc2ccccc2C1=O)c1ccccc1	106%
N#C/C(=C\c1ccccn1)c1nc2ccccc2s1	158%

SMILES	GFP response vs DMSO
CS(=O)(=O)Nc1cccc(C2=NN(S(C)(=O)=O)C(c3ccc4c(c3)OCO4)C2)c1 (stereo not given)	98.9%
C/C(=N\NC(=O)c1cccc(Br)c1)c1ccccn1	97.6%
O=C(O)Cc1ccc2ccc3ccccc3c2c1	92.8%
Cc1ccc(S(=O)(=O)N(Cc2ccccc2)Cc2ccco2)cc1	103%
O=C1c2ccsc2SCCN1Cc1c(F)cccc1Cl	90.7%
CS/C(N)=N/N=C/c1ccc2c(c1)OCO2	98.9%
COc1ccc(C(=O)NNC(=S)NC(=O)/C=C/c2cccs2)cc1	109%
COCc1nnc(NC(=O)c2ccc(S(=O)(=O)N(C)C3CCCCC3)cc2)o1	98.6%
COC(=O)c1ccc(/C=N/OCC(=O)NCCc2ccc(OC)c(OC)c2)cc1	99%
CC(C)CC[n+]1ccccc1/C=C/c1ccc(N(C)C)cc1	94.9%
COc1cccc(NC(=O)/C=C/c2ccc([N+](=O)[O-])cc2)c1	97.6%
O=C(c1ccc(Cl)cc1)N1CCN(c2cccc3[nH]ccc23)CC1	94.1%
CCc1ccc(NC(=O)c2nc(S(=O)(=O)Cc3ccccc3)ncc2Cl)cc1	94.2%
c1ccc2oc(SCc3nc4ccccc4s3)nc2c1	98.9%
CCOC(=O)CSC1=NC(=O)/C(=C\c2ccc(Cl)cc2)S1	87.9%
COc1ccc(C2CC(c3ccccc3)=NN2S(=O)(=O)c2ccccc2)c(OC)c1 (stereo not given)	99.8%
FC(F)(F)c1cc(-c2cccs2)nc2cc(-c3cccs3)nn12	102%
CC1CN(c2nc3ccccn3c(=O)c2/C=C(\C#N)C(=O)N2CCOCC2)CC(C)O1 (stereo not given)	99.3%
Cc1ccc(CC2CC(=O)N(Cc3ccco3)C2=O)cc1 (stereo not given)	101%
Cc1ccc(-c2nnc(NC(=O)c3ccc([N+](=O)[O-])o3)o2)c(C)c1	99.3%
